Results on 13 compounds are retold here after PubChem BioAssay (NCI).

This is part of a sample that, as a whole, favours compounds with a hit. Of some 83,000 tested, about 20% had one in any assay.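 How to read the values: 0–100, growth inhibition (40 = 60% inhibited); 0, no net growth; -100 to 0, cell death (-40 = 40% of starting cells died; -100 = all dead).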 Unmarked numbers belong to inactive results. Active and inactive are the calls of the source. How the source made its calls: active means growth percent below 10; inactive means the rest.

Test systems include HCT-15 colon; HT29 colon; SNB-75 CNS; SNB-19 CNS; U251 CNS; PC-3 prostate; SK-MEL-5 melanoma; UACC-62 melanoma; LOX IMVI melanoma; SK-MEL-28 melanoma.
Holding throughout (experiment): NCI-60 one-dose screen, 48 h (100 = growth as untreated, 0 = no growth, -100 = all killed)
Settings in all cases: 10 µM unless noted

With `COc1ccc(N=Nc2c(N)nn3c(N)c(C#N)c(-c4ccc(C)cc4)nc23)cc1`, the growth in the assay with HCT-15 colon is 47.8%; with HT29 colon, 66.1%; in the assay with SNB-75 CNS it was 22.9%; in the assay on SNB-19 CNS it was 89.5%; in the assay with U251 CNS it was 74.4%; in the assay with PC-3 prostate, 36.8%. For the same compound, the growth is 55.4% with SK-MEL-5 melanoma, 78.5% in the assay with UACC-62 melanoma, 50.1% with LOX IMVI melanoma and 91.1% in the assay on SK-MEL-28 melanoma.
On to `Cc1cc(C2(c3cc(C)c(OCC(O)CNc4c(C)n(C)n(-c5ccccc5)c4=O)cc3C(C)C)OC(=O)c3ccccc32)c(C(C)C)cc1OCC(O)CNc1c(C)n(C)n(-c2ccccc2)c1=O` (stereo not given), for which the growth in the assay on HCT-15 colon was 19.7%; with HT29 colon, 13.4%; in the assay on SNB-75 CNS it was 46.6%; in the assay on SNB-19 CNS it was 48.9%; with U251 CNS, 22.5%; in the assay on PC-3 prostate, 12.9%. The growth in the assay on SK-MEL-5 melanoma was -25.3% (active); in the assay on UACC-62 melanoma, 24.4%; with LOX IMVI melanoma it was 18.3%; in the assay with SK-MEL-28 melanoma, 33.8%.
Regarding `COc1cccc(-c2ccc(/C=N/NC(=O)c3[nH]c4ccc(Br)cc4c3-c3ccccc3)s2)c1`, the growth in the assay on HCT-15 colon is 3.37% (active); with HT29 colon it was -32.2% (active); in the assay on SNB-75 CNS, 36.8%; with SNB-19 CNS, 11.7%; in the assay with U251 CNS, -23% (active); in the assay with PC-3 prostate it was 23.7%. Moreover, the growth in the assay on SK-MEL-5 melanoma is -60.9% (active); with UACC-62 melanoma it was -17.1% (active); in the assay with LOX IMVI melanoma it was 4.04% (active); with SK-MEL-28 melanoma, 8.82% (active).
On to `Cc1ccccc1NC(=O)c1cccc(NC(=O)CCl)c1`, for which the growth in the assay on HCT-15 colon is 43.5%; in the assay with HT29 colon it was 35.6%; in the assay with SNB-75 CNS, 53.9%; with SNB-19 CNS it was 72.7%; with U251 CNS, -53.1% (active); in the assay on PC-3 prostate it was 55.8%. For the same compound, the growth in the assay with SK-MEL-5 melanoma is 44.2%; in the assay with UACC-62 melanoma, 24.4%; in the assay on LOX IMVI melanoma it was -47.5% (active); in the assay with SK-MEL-28 melanoma it was 71.1%.
For the compound `Nc1nn2c(-c3cc4cc(Br)ccc4oc3=O)ccnc2c1N=Nc1ccc(Br)cc1`, the growth with HCT-15 colon is 31.8%; in the assay with HT29 colon it was 28.8%; in the assay on SNB-75 CNS, 7.89% (active); with SNB-19 CNS, -1.72% (active); in the assay on U251 CNS, 6.85% (active); with PC-3 prostate, 47.7%. The growth in the assay on SK-MEL-5 melanoma was 22.7%; in the assay with UACC-62 melanoma it was 48.9%; in the assay on LOX IMVI melanoma, 18%; with SK-MEL-28 melanoma, 20.5%.
With `CCCSc1nnc(-c2sc3nc4ccccc4n3c2C)o1`, the growth in the assay with HCT-15 colon is 99.2%; in the assay with HT29 colon, 110%; in the assay on SNB-75 CNS it was 95.6%; in the assay on SNB-19 CNS, 99.8%; in the assay with U251 CNS, 113%; in the assay with PC-3 prostate, 105%. For the same compound, the growth in the assay on SK-MEL-5 melanoma is 98.5%; in the assay with UACC-62 melanoma it was 94.5%; in the assay on LOX IMVI melanoma, 113%; in the assay with SK-MEL-28 melanoma, 110%.
Regarding `Cn1cc(-c2cc(N)n3nc(-c4c[nH]c5ccc(F)cc45)cc3n2)c2cc(Br)cnc21`, the growth in the assay on HCT-15 colon was -11.7% (active); in the assay on HT29 colon, 25.8%; in the assay with SNB-75 CNS, 134%; with SNB-19 CNS, 98.3%; in the assay with U251 CNS, 22.4%; with PC-3 prostate, 53.8%. The growth in the assay on SK-MEL-5 melanoma is 78.8%; in the assay with UACC-62 melanoma, 73.7%; in the assay on LOX IMVI melanoma it was -56.8% (active); with SK-MEL-28 melanoma, 80%.
Take `COc1cc(/C=N/NC(=O)c2ccc(OCc3nc4ccc(C)cc4[nH]3)cc2)cc(OC)c1OC`: the growth was 38.9% in the assay on HCT-15 colon; 18.9% in the assay with HT29 colon; 135% in the assay with SNB-75 CNS; 66.2% in the assay on SNB-19 CNS; 29% with U251 CNS; 49.7% in the assay on PC-3 prostate. Besides, the growth in the assay with SK-MEL-5 melanoma is 18.3%; in the assay on UACC-62 melanoma, 29.9%; with LOX IMVI melanoma, 40.4%; in the assay with SK-MEL-28 melanoma, 39.4%.
For `Nc1nn2c(-c3cc4cc(Br)ccc4oc3=O)ccnc2c1N=Nc1ccc(S(N)(=O)=O)cc1`, the growth with HCT-15 colon is 103%; with HT29 colon, 92.4%; with SNB-75 CNS, 116%; with SNB-19 CNS it was 41.6%; in the assay on U251 CNS it was 28.1%; with PC-3 prostate, 87.5%. Besides, the growth was 63.7% with SK-MEL-5 melanoma, 83.7% with UACC-62 melanoma, 63.8% with LOX IMVI melanoma and 80.7% in the assay with SK-MEL-28 melanoma.
On to `O=C(c1ccc(O)cc1)C1[C@H](c2ccc(Cl)cc2)[C@@H](c2ccccc2)NC12C(=O)Nc1ccc(Br)cc12` (stereo not given in full), for which the growth in the assay on HCT-15 colon was -67% (active); in the assay with HT29 colon it was -68.1% (active); in the assay with SNB-75 CNS it was -13% (active); in the assay with SNB-19 CNS, -2.97% (active); with U251 CNS it was -62% (active); in the assay with PC-3 prostate it was -16% (active). Besides, the growth in the assay on SK-MEL-5 melanoma was -93.3% (active); in the assay with UACC-62 melanoma it was -40% (active); in the assay on LOX IMVI melanoma it was -100% (active); in the assay on SK-MEL-28 melanoma, -5.57% (active).
In the case of `C=CCSc1nnc(-c2ccc(-c3nc4ccc(Cl)cc4[nH]3)cc2)o1`, the growth in the assay with HCT-15 colon was 28%; with HT29 colon, 32.1%; in the assay on SNB-75 CNS, 45.9%; in the assay with SNB-19 CNS, 76.1%; with U251 CNS, 47.3%; with PC-3 prostate it was 63.2%. The growth was 35.9% with SK-MEL-5 melanoma, 39.4% in the assay on UACC-62 melanoma, 39.4% in the assay with LOX IMVI melanoma and 60% in the assay with SK-MEL-28 melanoma.
For the compound `CC1=C(C(=O)Nc2ccccc2)C(c2cccc3ccccc23)n2c(nc3ccccc32)N1` (stereo not given), the growth in the assay on HCT-15 colon was 64.6%; in the assay on HT29 colon, 40.5%; in the assay on SNB-75 CNS, -63% (active); in the assay with SNB-19 CNS, 20.2%; with U251 CNS, 25%; in the assay with PC-3 prostate, 31.3%. The growth in the assay with SK-MEL-5 melanoma was 82.6%; with UACC-62 melanoma it was 66.8%; in the assay on LOX IMVI melanoma, 53.5%; in the assay on SK-MEL-28 melanoma, 70%.
On to `COc1cc(CNC(=O)C[C@H](C)CCC=C(C)C)ccc1OCc1cn(-c2ccc(Br)cc2)nn1`, for which the growth in the assay with HCT-15 colon is 82.4%; with HT29 colon, 94.4%; in the assay with SNB-75 CNS, 47.3%; in the assay on SNB-19 CNS, 57.7%; in the assay on U251 CNS, 63.4%; in the assay on PC-3 prostate it was 81.4%. The growth in the assay on SK-MEL-5 melanoma is 55.7%; in the assay on UACC-62 melanoma it was 65.1%; in the assay with LOX IMVI melanoma, 74%; in the assay with SK-MEL-28 melanoma, 96.5%.
